Laboratory results as given in PubChem BioAssay AID540345 (The Scripps Research Institute Molecular Screening Center, 2011).
Unmarked numbers belong to inactive results. How the calls were made is not given here.

Test system: Rolipram
Experiment: selectivity profile over receptors, transporters, CYPs – biochemical, Ricerca HitProfilingScreen, CYP450, set 2, selectivity assay for GPR7 antagonist project, profiling panel (AID 540345)
Conditions: Ricerca radioligand binding/CYP panel, at 10 µM, hits give high values

COc1ccc(Oc2c(Cl)cnn(C3c4ccccc4-c4ccccc43)c2=O)cc1
inhibition: 5%
